Pol kappa inh-1: qHTS for Inhibitors of Polymerase Kappa | purified Pol kappa, fluorescent DNA synthesis assay, 10 min | Potency, µM (series often up to 107 µM), usual class: inhibitors | hit rate 0.53% among 400,000 | AID 588579, 2011
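Pol kappa 10 nM + cpd, 15 min RT; start w/ substrate 50 nM final; fluorescence kinetic read, 0 and 10 min. Neg ctrl: buffer, no enzyme.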
L3MBTL1 inh: qHTS Assay for the Inhibitors of L3MBTL1; AID 485360, 2010; AlphaScreen L3MBTL1–H3K9me1 peptide binding; Potency, µM (highest dose often 57.1 µM), actives largely listed as inhibitors; hit rate 0.66% among 230,000; also: nearly all actives have a fitted effect of over 60% in size
Target sequence (Q9Y468 whole entry, looked up): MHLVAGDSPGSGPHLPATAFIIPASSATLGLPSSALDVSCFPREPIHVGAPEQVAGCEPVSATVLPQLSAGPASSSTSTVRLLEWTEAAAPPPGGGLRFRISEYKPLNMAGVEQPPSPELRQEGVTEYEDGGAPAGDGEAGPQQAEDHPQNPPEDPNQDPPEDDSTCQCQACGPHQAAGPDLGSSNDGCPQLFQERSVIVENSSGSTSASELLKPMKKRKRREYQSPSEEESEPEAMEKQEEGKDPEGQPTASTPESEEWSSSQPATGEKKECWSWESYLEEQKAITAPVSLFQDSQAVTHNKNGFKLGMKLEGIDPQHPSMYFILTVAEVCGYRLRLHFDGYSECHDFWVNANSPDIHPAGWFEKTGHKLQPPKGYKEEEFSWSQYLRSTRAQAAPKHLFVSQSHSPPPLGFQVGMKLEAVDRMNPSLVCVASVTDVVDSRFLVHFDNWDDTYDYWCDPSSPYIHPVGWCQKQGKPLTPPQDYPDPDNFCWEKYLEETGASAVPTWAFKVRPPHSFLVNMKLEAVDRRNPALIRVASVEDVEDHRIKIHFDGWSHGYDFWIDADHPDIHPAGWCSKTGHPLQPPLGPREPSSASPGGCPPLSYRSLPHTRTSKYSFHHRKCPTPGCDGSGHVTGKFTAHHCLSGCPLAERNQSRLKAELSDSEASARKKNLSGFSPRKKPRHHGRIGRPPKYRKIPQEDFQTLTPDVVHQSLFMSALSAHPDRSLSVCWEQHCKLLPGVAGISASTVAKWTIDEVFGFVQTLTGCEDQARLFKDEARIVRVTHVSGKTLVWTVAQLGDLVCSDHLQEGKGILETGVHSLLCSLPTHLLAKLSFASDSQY
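L3MBTL1 50 nM + b-AHA-H3(1-15)K9me1 75 nM, 30 min RT; compound added, 30 min RT; streptavidin donor/Ni-chelate acceptor beads 10 ug/mL each final, 30 min RT dark; AlphaScreen read.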
Pol iota inh: qHTS for Inhibitors of Polymerase Iota; DNA polymerase iota (Homo sapiens), Q9UNA4; Pol iota fluorescent replication assay, 10 min; Potency, µM (series often up to 115 µM), hits mostly inhibitors; hit rate 1% among 390,000
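Pol iota at 10 nM preincubated 15 min with compounds at room temperature; reaction started with fluorescent substrate, 50 nM final. Fluorescence read kinetically at 0 and 10 min; buffer-only wells as negative control.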
Pol eta inh-1: qHTS for Inhibitors of Polymerase Eta | DNA polymerase eta (Homo sapiens), Q9Y253 | recombinant Pol eta, fluorescent DNA replication assay | Potency, µM (doses to about 114 µM), usual class: inhibitors | hit rate 1.2% among 390,000 | AID 588591, 2011
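Pol eta (10 nM) was preincubated with compounds for 15 min at room temperature, after which fluorescent replication substrate (50 nM final) was added to start the reaction. Fluorescence was read kinetically at 0 and 10 min.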
Pol beta inh: qHTS Assay for Inhibitors of DNA Polymerase Beta; P06746; Pol beta primer extension/strand displacement, fluorescence kinetic; Potency, µM (highest dose often 114 µM), hits mostly inhibitors; hit rate 1.3% among 340,000
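Preincubation: enzyme (10 nM) with compound, 15 min, RT. Reaction: substrate added to 50 nM final. Reads: 0 and 10 min. Analysis: normalized, Hill fit.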
APEX1 inh: qHTS Assay for Inhibitors of the Human Apurinic/apyrimidinic Endonuclease 1 (APE1). DNA repair nuclease/redox regulator APEX1 (Homo sapiens), P27695. recombinant APE1, TAMRA/BHQ-2 abasic DNA cleavage fluorescence. Potency, µM (top dose mostly 65.8 µM), actives largely listed as inhibitors. hit rate 0.35% among 350,000. AID 2517, 2012; also: nearly all actives have a fitted effect of over 55% in size
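Readout is kinetic fluorescence (ex 525, em 598 nm) from cleavage of 50 nM TAMRA/BHQ-2 THF abasic duplex by 0.75 nM APE1, compound added 15 min beforehand at RT.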
PGK validate: qHTS for inhibitors of Phosphogylcerate Kinase: Hit Validation Screen; shares compounds with Pol kappa inh-1; TbPGK coupled GAPDH assay, Kinase-Glo luminescence; Potency, µM (series often up to 57.5 µM), hits mostly inhibitors; hit rate 79% among 500; AID 686980, 2013; also: nearly all actives have a fitted effect of over 65% in size
Pol iota confirm: qHTS for Inhibitors of Polymerase Iota: Confirmatory Assay for Cherry-picked Compounds; Potency, µM, usual class: inhibitors; Pol iota primer extension, TAMRA/BHQ fluorescence; AID 720496, 2013; hit rate 77% among 1,500; shares compounds with Pol kappa inh-1
Pol kappa inh-2: qHTS for Inhibitors of Polymerase Kappa: Confirmatory Assay for Cherry-picked Compounds | shares compounds with Pol eta inh-1 | purified Pol-kappa, fluorescent strand-displacement substrate | Potency, µM, actives largely listed as inhibitors | hit rate 76% among 920 | AID 720501, 2013
Pol eta inh-2: qHTS for Inhibitors of Polymerase Eta: Confirmatory Assay for Cherry-picked Compounds | shares compounds with Pol eta inh-1 | Pol eta primer extension, TAMRA/BHQ fluorescence, 10 min | Potency, µM, actives largely listed as inhibitors | hit rate 64% among 2,600 | AID 720502, 2013
Each line names hits and unclear results; the compound was inactive in the other large screens (follow-up assays come after a bar, where shown). Compounds with a hit are over-represented: about 2.5% of the library has one in this group of screens. Calls follow the shape of the dose curve; as a rule, active = well fitted curve in the direction sought with a large enough effect; inconclusive = small, poorly fitted or top-dose-only effect, or another doubt; inactive = no such curve, though single readings can be large; an effect the other way counts as inactive or inconclusive.

CCC1CCCCN1S(=O)(=O)c1ccc(NC(=O)c2nc(SC)ncc2Cl)cc1 (stereo not drawn)	none (no result: L3MBTL1 inh, APEX1 inh)
c1ccc2c(c1)COc1c3ncccc3nn1-2	none (no result: Pol kappa inh-1, L3MBTL1 inh, Pol iota inh, Pol beta inh, APEX1 inh)
CCOC(=O)c1c(NC(=O)c2cc3nc(-c4ccc(Br)cc4)cc(C(F)(F)F)n3n2)sc(C(C)=O)c1C	none (no result: L3MBTL1 inh, APEX1 inh)
CNc1c2cccc(C)c2nc2c(C(=O)NCCN(C)C)cccc12	Pol kappa inh-1 8.9µM, Pol iota inh 11µM, Pol eta inh-1 3.5µM (no result: L3MBTL1 inh, Pol beta inh, APEX1 inh) | Pol iota confirm 3 | Pol eta inh-2 38
O=C(O)C(Cc1ccccc1)N1C(=O)/C(=C/C=C/c2ccco2)SC1=S (stereo not drawn)	Pol kappa inh-1 3.2µM, L3MBTL1 inh 1.3µM, Pol iota inh 1.1µM, Pol eta inh-1 1.4µM, Pol beta inh 1.6µM, APEX1 inh 1.6µM | PGK validate 5.8µM | Pol iota confirm 3 | Pol eta inh-2 3.4
Cc1cc(Br)c(NC(=O)CN2C(=O)NC3(CCOc4ccccc43)C2=O)c(Br)c1 (stereo not drawn)	none (no result: Pol kappa inh-1, L3MBTL1 inh, Pol iota inh, Pol beta inh, APEX1 inh)
O=C(N=Nc1c(O)[nH]c2ccccc12)c1cc(-c2cccs2)[nH]n1	Pol iota inh inconclusive, Pol eta inh-1 56µM, Pol beta inh inconclusive (no result: L3MBTL1 inh) | Pol iota confirm 67 | Pol kappa inh-2 inconclusive
CCN1/C(=C/c2ccc3cc(C)ccc3[n+]2CC)Sc2cc(C)c(C)cc21	L3MBTL1 inh inconclusive, Pol eta inh-1 inconclusive, Pol beta inh 14µM | Pol iota confirm 42 | Pol eta inh-2 76
Cc1cnc(C(=O)OCc2nc3ccsc3c(=O)[nH]2)cn1	Pol kappa inh-1 79µM, L3MBTL1 inh inconclusive, Pol iota inh 16µM, Pol eta inh-1 10µM (no result: Pol beta inh) | Pol iota confirm 27 | Pol eta inh-2 21
COc1ccc(C2Nc3ccccc3C(=O)N2Cc2ccco2)cc1COc1ccc(N)cc1 (stereo not drawn)	none (no result: Pol kappa inh-1, L3MBTL1 inh, Pol iota inh, Pol eta inh-1, Pol beta inh, APEX1 inh) | Pol iota confirm 75 | Pol eta inh-2 85
CC(=O)c1coc2c1cc(O)c1ccccc12	none (no result: L3MBTL1 inh)
O=C(N/N=C/c1ccc([N+](=O)[O-])cc1)c1ccc2nc[nH]c2c1	Pol iota inh inconclusive, Pol eta inh-1 inconclusive
O=C(O)c1cccc(NC(=S)NC(=O)c2ccc(-c3ccccc3)cc2)c1	none
COc1cc(OC)cc(C(=O)OCC(=O)c2cc(C)n(CC3CCCO3)c2C)c1 (stereo not drawn)	none (no result: Pol beta inh)
COc1ccc(OC)c(NS(=O)(=O)c2cc3c4c(c2)CCN4C(=O)CC3)c1	none (no result: Pol beta inh)
Cc1cc(/C=c2/sc3nc4ccccc4n3c2=O)c(C)n1-c1ccccn1	none
C=CC1=C2C=C(C3CC3)N(Cc3ccccc3)C=C2C(=O)C(C)(OC(=O)c2ccco2)C1=O (stereo not drawn)	none (no result: Pol kappa inh-1, L3MBTL1 inh, Pol iota inh, Pol eta inh-1, Pol beta inh)
CCN(CC)C(=O)C1=C(C)N(CCCN2CCCC2=O)C(=O)C(CC(=O)NCC2CCCCC2)C1 (stereo not drawn)	none (no result: Pol kappa inh-1, L3MBTL1 inh, Pol iota inh, Pol beta inh, APEX1 inh)
COc1cc2c(NC3CCN(C)CC3)nc(N3CCCN(C)CC3)nc2cc1OCC1CCNCC1	Pol iota inh inconclusive (no result: L3MBTL1 inh, Pol eta inh-1, Pol beta inh, APEX1 inh)
O=C(O)CSc1nc2ccc(NC(=O)COc3ccc(Cl)cc3)cc2s1	Pol kappa inh-1 inconclusive, Pol iota inh 79µM, Pol eta inh-1 11µM, Pol beta inh 25µM (no result: L3MBTL1 inh, APEX1 inh) | Pol iota confirm 67 | Pol eta inh-2 30
O=C(O)CCCN1C(=O)/C(=C/c2cn(-c3ccccc3)nc2-c2cccs2)SC1=S	Pol kappa inh-1 inconclusive, Pol iota inh 35µM, Pol eta inh-1 28µM, Pol beta inh 22µM, APEX1 inh inconclusive (no result: L3MBTL1 inh) | Pol iota confirm 42 | Pol eta inh-2 76
COc1ccc2c(c1)C(=O)[C@H](OC(=O)NS(=O)(=O)c1ccc(F)cc1)[C@@H](c1ccc(OC)c(Br)c1)O2	none (no result: Pol kappa inh-1, L3MBTL1 inh, Pol iota inh, Pol eta inh-1, Pol beta inh)
Oc1ccccc1/C=N/NC(=S)NC1CC2CCC1C2 (stereo not drawn)	L3MBTL1 inh inconclusive
O=C(c1ccccc1)c1c2c(cc3sc4ccccc4[n+]13)-c1cccc3cccc-2c13	Pol kappa inh-1 inconclusive, Pol iota inh 10µM, Pol eta inh-1 22µM, Pol beta inh 4.5µM, APEX1 inh inconclusive | Pol iota confirm 17 | Pol eta inh-2 24
O=C1NN(c2ccc(Cl)c(Cl)c2)C(=O)/C1=C/c1ccc(-c2ccccc2C(=O)O)o1	Pol kappa inh-1 40µM, Pol iota inh 5µM, Pol eta inh-1 20µM, Pol beta inh 32µM (no result: L3MBTL1 inh) | Pol iota confirm 19 | Pol kappa inh-2 17 | Pol eta inh-2 30
Cn1nc(-c2ccc(C(=O)Nc3ccc(F)cc3)cc2)c2ccccc2c1=O	Pol iota inh inconclusive, Pol eta inh-1 inconclusive, Pol beta inh 16µM | Pol iota confirm 42 | Pol kappa inh-2 24 | Pol eta inh-2 inconclusive
CC(=O)c1cccc(NC(=O)CSc2ccc(-c3ccco3)nn2)c1	Pol kappa inh-1 inconclusive, Pol iota inh 22µM, Pol eta inh-1 inconclusive, Pol beta inh 50µM (no result: L3MBTL1 inh) | Pol iota confirm inconclusive | Pol eta inh-2 inconclusive
Cc1cccc(N=C2NC(=O)/C(=C/C=C/c3ccco3)S2)c1C	Pol kappa inh-1 14µM, L3MBTL1 inh 7.9µM, Pol iota inh 3.5µM, Pol eta inh-1 1.8µM, Pol beta inh 2.5µM, APEX1 inh inconclusive | Pol iota confirm 67 | Pol eta inh-2 27
COC(=O)c1ccccc1-c1c2ccc(=N)cc-2oc2cc(N)ccc12	Pol kappa inh-1 28µM, Pol iota inh 79µM, Pol eta inh-1 50µM, APEX1 inh 27µM (no result: Pol beta inh) | Pol iota confirm 24 | Pol kappa inh-2 47 | Pol eta inh-2 76
